Results reported in PubChem BioAssay (NCATS).
Records with an inconclusive call do not appear. Calls of active or inactive are those of the source. The call rests on the fitted dose curve; in most records, active means well fitted curve in the direction sought with a large enough effect; inconclusive means small, poorly fitted or top-dose-only effect, or another doubt; inactive means no such curve, though single readings can be large; an effect the other way counts as inactive or inconclusive.

Experiments:
[1] = qHTS to identify inhibitors of the type 1 interferon - major histocompatibility complex class I in skeletal muscle: primary screen against the NCATS Pharmaceutical Collection (AID 1347407);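 further: luminescence of HiBiT knocked into endogenous HLA-B as interferon-induced MHC class I level; on the % scale 0 is the no-effect control and ±100 the full control effect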
Method in brief: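 A qHTS format is used: 8-point, 1:5 compound series with 46 uM top final concentration, applied alongside 4 ng/ml IFN-beta to HLA-B*08:01-HiBiT knock-in myoblasts. Luminescence is measured after 24 h treatment.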

[2] = molecular target: Protein phosphatase 1D (Homo sapiens) (UniProt O15297); assay: RapidFire Mass Spectrometry qHTS Assay for Modulators of WT P53-Induced Phosphatase 1 (WIP1) (AID 1347424);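 further: series mostly up to about 63 µM; plate controls were DMSO wells for no effect and GSK830371 inhibitor control at 10 µM for full effect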
Sequence of Protein phosphatase 1D (Homo sapiens) (O15297 whole entry, looked up): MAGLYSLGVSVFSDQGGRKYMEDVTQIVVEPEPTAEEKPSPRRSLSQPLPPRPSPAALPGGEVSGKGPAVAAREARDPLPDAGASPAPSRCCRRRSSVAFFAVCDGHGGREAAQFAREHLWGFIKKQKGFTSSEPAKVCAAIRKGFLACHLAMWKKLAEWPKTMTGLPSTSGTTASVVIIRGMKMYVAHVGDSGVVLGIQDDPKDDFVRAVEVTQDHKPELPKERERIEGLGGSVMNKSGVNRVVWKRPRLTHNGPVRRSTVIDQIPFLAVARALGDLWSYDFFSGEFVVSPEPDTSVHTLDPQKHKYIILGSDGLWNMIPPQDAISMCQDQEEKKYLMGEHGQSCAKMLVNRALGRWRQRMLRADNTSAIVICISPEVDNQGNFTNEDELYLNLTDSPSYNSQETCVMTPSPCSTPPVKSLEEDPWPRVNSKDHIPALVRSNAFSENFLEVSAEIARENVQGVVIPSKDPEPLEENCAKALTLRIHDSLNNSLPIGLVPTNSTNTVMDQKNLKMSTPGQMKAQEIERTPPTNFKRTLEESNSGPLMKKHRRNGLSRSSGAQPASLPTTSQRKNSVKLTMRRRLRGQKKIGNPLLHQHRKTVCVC
Method in brief: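 RapidFire MS readout of dephosphorylated VEPPL-S-QETFS product, with 1 uM isotope-labelled peptide standard. Reaction: 10 nM WIP1, 2 uM phosphopeptide substrate, 5 min, room temperature, after 1 h compound preincubation; stopped with 0.5% formic acid.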

[3] = molecular target: Protein phosphatase 1D (Homo sapiens) (UniProt O15297); assay: Rhodamine-PBP qHTS Assay for Modulators of WT P53-Induced Phosphatase 1 (WIP1) (AID 1347425); further: % of control where 0% means no effect
Method in brief: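 Steps: enzyme with Rh-PBP sensor and compounds, room-temperature incubation of 1 hr, baseline read, addition of VEPPL-pS-QETFS (10 uM final), kinetic fluorescence reads at 525/598 nm. Activity equals final minus baseline signal.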

[4] = Primary qHTS for inhibitors of La Crosse Virus (LACV) - induced cell death in SH-SY5Y cells (AID 1508616);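 further: top concentration of the series differs between compounds; 0% = infected DMSO wells and 100% = uninfected DMSO wells; higher means more rescue of cells from virus-induced death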
Method in brief: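 SH-SY5Y, 6000 cells/well; cpd via pin tool in DMSO; LACV 0.01 MOI; 6 d 37C 5% CO2; ATPLite, 5 min RT; luminescence normalized to ±virus DMSO controls.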

[5] = molecular target: Calcium and integrin-binding protein 1 (Homo sapiens) (UniProt Q99828); assay: Primary qHTS for Identification of Calcium Integrin Binding Protein 1 (CIB1) Competitor (AID 1508620);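 further: GST tagged CIB1 binding a fluorescein labelled alphaIIb integrin peptide tracer; top concentration of the series differs between compounds; on the % scale 0 is the no-effect control and ±100 the full control effect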
Sequence of Calcium and integrin-binding protein 1 (Homo sapiens) (Q99828 whole entry, looked up): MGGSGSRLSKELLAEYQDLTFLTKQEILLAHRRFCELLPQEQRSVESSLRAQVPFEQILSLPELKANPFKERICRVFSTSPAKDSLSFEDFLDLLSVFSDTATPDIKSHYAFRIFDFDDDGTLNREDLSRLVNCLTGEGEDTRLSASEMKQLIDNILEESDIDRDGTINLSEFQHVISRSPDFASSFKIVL
Method in brief: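 Fluorescence polarization competition: GST-tagged CIB1 (1 uM final) preincubated with compound 15 min at room temperature, then FITC-labelled alphaIIb peptide (100 nM final) added. After 15 min at room temperature, polarization read at Ex 480/Em 540.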

CC(C)(C)NCC(O)COc1ccccc1OCC1CCCO1 (stereo not given)
inactive: Potency [1] | Potency [2] | outcome [3] | outcome [4] | Potency [5]

COC(=O)c1c(Cl)c(Cl)c(C(=O)OC)c(Cl)c1Cl
inactive: Potency [1] | Potency [2] | outcome [3] | outcome [4] | Potency [5]

CC(C)Cc1ccc(C(C)C(=O)OCc2ccccn2)cc1 (stereo not given)
inactive: Potency [1] | Potency [2] | outcome [3] | outcome [4] | Potency [5]

CC(=O)OC/C=C(C)/C=C/C=C(C)/C=C/C1=C(C)CCCC1(C)C
inactive: Potency [1] | Potency [2] | outcome [3] | outcome [4] | Potency [5]

CCOC(=O)c1cc(=O)c2c(OCC(COc3cccc4oc(C(=O)OCC)cc(=O)c34)OC(=O)[C@@H](N)CCCCN)cccc2o1
inactive: Potency [1] | Potency [2] | outcome [3] | outcome [4] | Potency [5]

COc1ccc2nc(SCc3ncc(C)c(OC)c3C)[nH]c2c1
inactive: Potency [1] | Potency [2] | outcome [3] | outcome [4] | Potency [5]

O=[N+]([O-])c1cncn1CCN1CCOCC1
inactive: Potency [1] | Potency [2] | outcome [3] | outcome [4] | Potency [5]

CCOc1ncc(F)c(=O)[nH]1
inactive: Potency [1] | Potency [2] | outcome [3] | outcome [4] | Potency [5]

CC(=O)Nc1ccc(S(=O)(=O)Nc2cc(C)on2)cc1
inactive: Potency [1] | Potency [2] | outcome [3] | outcome [4] | Potency [5]

OCCc1ccccc1
inactive: Potency [1] | Potency [2] | outcome [3] | outcome [4] | Potency [5]

COC(=O)/C=C\C(=O)OC
inactive: Potency [1] | Potency [2] | outcome [3] | outcome [4] | Potency [5]

C/C(=N\O)[C@@H](C)NCC(C)(C)CN[C@H](C)/C(C)=N/O
inactive: Potency [1] | Potency [2] | outcome [3] | outcome [4] | Potency [5]

O=C1CC2(CCCC2)CC(=O)N1CCNCC1COc2ccccc2O1 (stereo not given)
inactive: Potency [1] | Potency [2] | outcome [3] | outcome [4] | Potency [5]

CCCCCOc1ccccc1/C(=C\SC)n1ccnc1
inactive: Potency [1] | Potency [2] | outcome [3] | outcome [4] | Potency [5]

CCC(=O)O[C@]1(C(=O)COC)[C@@H](C)C[C@H]2[C@@H]3CCC4=CC(=O)C=C[C@]4(C)C3(F)[C@@H](O)C[C@@]21C (stereo not given in full)
inactive: Potency [1] | Potency [2] | outcome [3] | outcome [4] | Potency [5]

CN1C(=O)c2ccccc2C1=O
inactive: Potency [1] | Potency [2] | outcome [3] | outcome [4] | Potency [5]

CCCCCC(=O)O[C@]1(C(C)=O)CC[C@H]2[C@@H]3CCC4=CC(=O)CC[C@]4(C)[C@H]3CC[C@@]21C
inactive: Potency [1] | Potency [2] | outcome [3] | outcome [4] | Potency [5]

Cc1cc(CCCOc2c(C)cc(-c3noc(C(F)(F)F)n3)cc2C)on1
inactive: Potency [1] | Potency [2] | outcome [3] | outcome [4] | Potency [5]

C[C@@H]1C[C@H]2[C@@H]3CCC4=CC(=O)C=C[C@]4(C)[C@@]3(F)[C@@H](O)C[C@]2(C)[C@@]1(O)C(=O)COC(=O)c1ccncc1
inactive: Potency [1] | Potency [2] | outcome [3] | outcome [4] | Potency [5]

NCC[C@H](O)C(=O)N[C@@H]1C[C@H](N)[C@@H](O[C@H]2O[C@H](CN)[C@@H](O)[C@H](O)[C@@H]2O)[C@H](O)[C@@H]1O[C@H]1O[C@H](CO)[C@@H](O)[C@H](N)[C@@H]1O
inactive: activity change, negative = inhibition [1] -1.93% [at 0.727 µM] | activity change, negative = inhibition [2] 3.64% [at 0.505 µM] | activity change, negative = inhibition [3] 3.01% [at 0.575 µM] | activity change [4] 4.33% [at 0.0343 µM] | activity change, negative = inhibition [5] 3.05% [at 1.07 µM]

CO[C@@H]1[C@@H](O[C@@H]2O[C@H](C)[C@@H](O[C@H]3C[C@@](C)(O)[C@@H](O)[C@H](C)O3)[C@H](N(C)C)[C@H]2O)[C@@H](CC=O)C[C@@H](C)[C@@H](O[C@@H]2CC[C@H](N(C)C)[C@@H](C)O2)/C=C/C=C/C[C@@H](C)OC(=O)C[C@H]1OC(C)=O
inactive: Potency [1] | Potency [2] | outcome [3] | outcome [4] | Potency [5]

CCCCCN(CCCOC)C(=O)C(CCC(=O)O)NC(=O)c1ccc(Cl)c(Cl)c1 (stereo not given)
inactive: Potency [1] | Potency [2] | outcome [3] | outcome [4] | Potency [5]

C[C@H](N)C(=O)N[C@@H](C)C(=O)NC1[C@H]2CN(c3nc4c(cc3F)c(=O)c(C(=O)O)cn4-c3ccc(F)cc3F)C[C@@H]12 (stereo not given in full)
inactive: Potency [1] | Potency [2] | outcome [3] | outcome [4] | Potency [5]

CCS(=O)(=O)c1ccc(OC)c(C(=O)OC)c1
inactive: Potency [1] | Potency [2] | outcome [3] | outcome [4] | Potency [5]

O=C(O)[C@@H](O)[C@H](O)[C@H](O)[C@@H](O)C(=O)O
inactive: Potency [1] | Potency [2] | outcome [3] | outcome [4] | Potency [5]

CC(C)(C)c1cc(C=O)cc(C(C)(C)C)c1O
inactive: Potency [1] | Potency [2] | outcome [3] | outcome [4] | Potency [5]

COc1ccc2cc(C=O)ccc2c1
inactive: Potency [1] | Potency [2] | outcome [3] | outcome [4] | Potency [5]

CNC(=O)c1c(I)c(NC(C)=O)c(I)c(C(=O)O)c1I
inactive: Potency [1] | Potency [2] | outcome [3] | outcome [4] | Potency [5]

Cc1ccc(/C=N/n2c(-c3ccccc3)csc2=S)cc1
inactive: Potency [1] | Potency [2] | outcome [3] | outcome [4] | Potency [5]

CN(C)CCN(Cc1ccsc1)c1ccccn1
inactive: Potency [1] | Potency [2] | outcome [3] | outcome [4] | Potency [5]

COCCOCC(OC)OC
inactive: Potency [1] | Potency [2] | outcome [3] | outcome [4] | Potency [5]

O=C(O)/C=C(\CC(=O)O)C(=O)O
inactive: Potency [1] | Potency [2] | outcome [3] | outcome [4] | Potency [5]

CC1(C)OC(=O)Nc2ccc(Br)cc21
inactive: Potency [1] | Potency [2] | outcome [3] | outcome [4] | Potency [5]
